# Compound activity deposited in PubChem by National Center for Advancing Translational Sciences (NCATS).
# Rows were chosen to be rich in hits. Some 1.2% of all compounds tested hit in one or more screens of this group.
# NS1 function inh = qHTS Assay for Inhibitors of Influenza NS1 Protein Function | Potency, µM (top dose mostly 46.1 µM) | 270,000 tested, 0.4% active; calls by dose curve; note: actives are rising curves; nearly all actives have a fitted effect of over 50% in size
#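 S. cerevisiae expressing influenza A NS1, grown in glucose, washed, then diluted 1:100 into pH 6.0 -URA galactose medium with 23 nl compound. Growth recovery read as OD600; NS1-free strain serves as control.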
# LmPK inh = qHTS Assay for Inhibitors of Leishmania Mexicana Pyruvate Kinase (LmPK); purified LmPK, Kinase-Glo ATP luminescence, 1 h; AID 1721, 2009; 290,000 tested, 0.37% active; Potency, µM (series often up to 57.5 µM), usual class: inhibitors; Q27686
# Target sequence (Q27686 whole entry, looked up): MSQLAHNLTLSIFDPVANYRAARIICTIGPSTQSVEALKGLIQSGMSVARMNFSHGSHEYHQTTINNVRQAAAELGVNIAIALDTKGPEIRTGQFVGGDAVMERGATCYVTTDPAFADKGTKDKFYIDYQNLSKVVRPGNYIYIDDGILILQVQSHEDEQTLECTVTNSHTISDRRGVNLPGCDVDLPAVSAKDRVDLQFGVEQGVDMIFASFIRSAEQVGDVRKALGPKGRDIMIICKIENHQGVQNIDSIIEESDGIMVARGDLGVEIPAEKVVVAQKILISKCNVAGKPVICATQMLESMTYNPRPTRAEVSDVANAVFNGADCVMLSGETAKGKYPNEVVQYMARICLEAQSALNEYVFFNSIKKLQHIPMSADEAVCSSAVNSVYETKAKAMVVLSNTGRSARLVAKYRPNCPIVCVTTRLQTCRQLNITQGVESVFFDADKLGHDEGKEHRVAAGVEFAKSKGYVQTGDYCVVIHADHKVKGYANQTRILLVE
#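 ATP generated from ADP (0.1 mM) and PEP (0.5 mM) by 0.1 nM LmPK over 1 h at room temperature (pH 7.2 imidazole buffer) was detected by coupled luciferase luminescence. Values were normalized to uninhibited and no-enzyme wells.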
# Tb PYK inh = qHTS of Trypanosoma Brucei Inhibitors. pyruvate kinase (Trypanosoma brucei), Q57TT1. TbPYK enzyme, Kinase-Glo Plus ATP luminescence, 45 min. Potency, µM (doses to about 76.8 µM), actives largely listed as inhibitors. 410,000 tested, 0.12% active. AID 624173, 2012; note: nearly all actives have a fitted effect of over 50% in size
#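 Readout: single end-point luminescence (Kinase-Glo Plus, 10 min). Reaction conditions were TbPYK/substrate plus 130 uM ADP, 45 min at RT, pH 7.2 TEA buffer. No-enzyme wells served as controls, and data were normalized before concentration-response fitting.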
# FBPA Giardia inh = qHTS Assay for Inhibitors of Fructose-1,6-bisphosphate Aldolase from Giardia Lamblia. A8B2U2. purified Giardia FBPA. Potency, µM (titrated, usually from 59.6 µM), actives largely listed as inhibitors. 290,000 tested, 0.71% active. AID 2451, 2010; note: nearly all actives have a fitted effect of over 55% in size
#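 40 nM FBPA preincubated 10 min at RT with compound (up to 57.5 uM final), then substrate plus GAPDH/TPI/NAD/arsenate coupling and diaphorase/resazurin added. Fluorescence read after 20 min at RT, 525/598 nm.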
# AMA1 RON2 block = qHTS for Inhibitors of AMA1-RON; Towards Development of Antimalarial Drug Lead: Primary Screen; AlphaScreen AMA1-biotinylated RON2 peptide binding; Potency, µM (top dose mostly 58.2 µM), most hits filed as inhibitors; 360,000 tested, 0.2% active; AID 720542, 2013; note: nearly all actives have a fitted effect of over 45% in size
#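 AMA1 (3D7) with his tag at 25 nM final met compounds first, then biotinylated RON2 peptide at 25 nM; detection used donor plus acceptor beads, 10 µg/mL apiece, read by AlphaScreen after 30 min at room temperature.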
# A number is an active result; i = inactive; ? = inconclusive; nt = no result shown; ! = not active in a repeat; [ ] = dose if it differs, or a comment. Unless noted, calls come from the whole dose curve; as a rule, active = well fitted curve in the direction sought with a large enough effect; inconclusive = small, poorly fitted or top-dose-only effect, or another doubt; inactive = no such curve, though single readings can be large; an effect the other way counts as inactive or inconclusive.
SMILES,NS1 function inh,LmPK inh,Tb PYK inh,FBPA Giardia inh,AMA1 RON2 block
CC(=O)N1/C(=C/c2ccc(N(C)C)cc2)C(=O)c2ccccc21,nt,i,i,i,28µM
CC1=NN(c2ccc(C(=O)O)c(N)c2)C(=O)C1,nt,i,i,7.1µM,i
CC1=NOC2(C1)N(C)c1ccccc1C2(C)C (stereo unspecified),i,i,i,i,i
Cc1c(-c2nsc(NC(=O)c3cccs3)n2)nnn1-c1ccc(Cl)cc1,nt,nt,i,nt,nt
COC(=O)/C(Cc1cc(Br)c(OC)c(Br)c1O)=N/O,nt,nt,nt,i,nt
CC(C)C[C@H](NC(=O)[C@H](Cc1ccccc1)NC(=O)c1cnccn1)B(O)O,nt,nt,i,nt,nt
CN(C)[C@@H]1C(=O)C(C(N)=O)=C(O)[C@@]2(O)C(=O)C3=C(O)c4c(O)cccc4[C@@](C)(O)C3[C@H](O)C12 (stereo partly specified),nt,nt,i,nt,1.4µM!
COc1ccc(-c2[nH]n(-c3ccc([N+](=O)[O-])cc3)c(=O)c2C=NCCN2CCNCC2)cc1,i,15.8µM,nt,?,nt
NC[C@H](O)c1ccc(O)c(O)c1,i,nt,i,?,2.82µM
O=C(Nc1ccc(N2CCCCCC2)cc1)c1ccccc1Cl,i,i,i,i,?
CC(C)C[C@H](NC(=O)CNC(=O)c1cc(Cl)ccc1Cl)B(O)O,nt,nt,i,nt,nt
NC(=O)c1sc2nc3c(c(-c4ccco4)c2c1N)CCC3,i,i,i,?,i
N#Cc1ccccc1S(=O)(=O)N1CCN(Cc2cc3c(cc2Br)OCCO3)CC1,nt,nt,i,nt,i
C=C[C@@H](C1=CC(=O)C(OC)=C(OC)C1=O)c1ccccc1,nt,nt,nt,22µM,nt
Oc1cc2c(cc1O)C1c3ccc(O)c(O)c3OCC1(O)C2 (stereo unspecified),i,?,10µM,6.29µM,2µM
c1ccc(-[n+]2nc(Nc3cccc4ccccc34)sc2-c2c3ccccc3cc3ccccc23)cc1,nt,nt,i,nt,?
O=C(Nc1nc2ccc(F)cc2s1)c1ccccn1,i,18µM,?,?,i
Cn1nc(-c2ccccn2)nc2c(=O)n(C)c(=O)nc1-2,i,i,i,?,8.9µM
O=C(N/N=C/c1ccccn1)c1sc2ccccc2c1Cl,i,i,i,5µM,i
Cn1c(=O)[nH]c(=O)c2c1nc([N+](=O)[O-])n2Cc1ccccc1,i,i,i,14µM,i
Cc1ccc(CNC(=O)CCNS(=O)(=O)c2ccc3c(c2)CCCC(=O)N3)cc1,nt,nt,i,nt,nt
CN=c1scc(-c2ccccc2F)n1/N=C/c1ccc[nH]1,nt,i,i,i,i
CSc1nc2sc3c(c2c(=O)n1-c1ccc(C)c(Cl)c1)CCN(C(C)=O)C3,nt,nt,i,nt,nt
Nc1c(C(=O)N2CCOCC2)sc2nc3c(cc12)CCC3,i,16µM,i,i,i
Cc1ccc2cc(CN(Cc3ccc4c(c3)OCO4)Cc3nnnn3Cc3ccco3)c(=O)[nH]c2c1C,i,i,i,i,i
SMILES,NS1 function inh,LmPK inh,Tb PYK inh,FBPA Giardia inh,AMA1 RON2 block
CC(C)OC(=O)[C@@H]1C=C[C@H](C)[C@@H](CCCCOCc2ccccc2)O1,nt,nt,nt,i,nt
C[C@@H](c1ccccc1)N1C(=O)[C@H]2[C@@H]3[C@H](O)[C@H](O)CC(=O)[C@H]3CC[C@H]2C1=O,nt,nt,nt,i[12.9 µM],nt
CN=c1scc(-c2ccccc2F)n1/N=C/c1ccc(O)c(O)c1O,nt,?,?,7.92µM,i
Cn1c(C(=O)N2CCN(c3ncccn3)CC2)cc2c(=O)n(C)c3ccccc3c21,i,i,i,18µM,i
COc1ccc(O)c(/C=N/NC(=S)Nc2cccc(S(=O)(=O)N(C)C)c2)c1,?,i,i,i,i
CN1CCc2cc(O)cc3c2[C@H]1Cc1ccc(O)c(O)c1-3,nt,nt,i,nt,10µM
CC1=NN(c2ccccc2)C(=O)/C1=C/c1cccc(C)c1,i,i,i,i,i
COc1ccc(C(=O)/C=C/Nc2cc(C)ccn2)cc1,i,12.6µM,i,i,i
O=S(=O)(c1ccccc1F)N1CCN(Cc2cc3c(cc2O)OCO3)CC1,nt,nt,i,nt,i
Cc1ccc(C(=O)Nc2ccc3c(c2)OCO3)cc1NC(=O)c1ccco1,nt,i,i,i,i
Oc1cc[c]([Hg][Cl])cc1,nt,nt,1.4µM,nt,nt
COc1ccc(-c2ccc(SC)nn2)cc1,nt,14µM,?,i,i
Cc1ccc(-c2noc(CN(C3CCCCC3)S(=O)(=O)c3ccc(C)cc3)n2)cc1,nt,nt,i,nt,nt
COc1ccc(S(=O)(=O)N2CCN(Cc3ccccc3)CC2)c(C)c1,i,i,i,i,i
COC(=O)c1ccccc1NC1=C/C(=N\S(=O)(=O)c2cccs2)c2ccccc2C1=O,i,18µM,i,?,3.2µM
Cc1cc(C)nc(Nc2n[nH]c(COc3ccccc3)n2)n1,i,i,?,i,i
Cc1noc(C)c1C(=O)N1CCC[C@@]2(CCN(c3ccccn3)C2)C1,nt,nt,i,i,nt
COc1cccc(C(=O)/C=C/c2ccc(N3CCCCC3)c([N+](=O)[O-])c2)c1,i,i,i,i,5µM
COC(=O)[C@@H]1C[C@H]1[C@@H](NS(=O)(=O)c1ccc2ccccc2c1)c1ccccc1,nt,nt,nt,i,nt
CN(C)c1ccc(C=c2c3ccccc3n3c2cc(-c2ccccc2)[n+]3C)cc1,nt,nt,i,nt,31.6µM
CN1C(=O)NC(=O)/C(=C/c2ccc([N+](=O)[O-])s2)C1=O,i,i,14.1µM,?,?
CCOc1ccccc1/C=N/NC(=O)c1cccc(S(=O)(=O)N(CC)CC)c1,nt,i,i,?,i
N#Cc1ccc(Oc2cccc3cccnc23)c([N+](=O)[O-])c1,i,i,i,i,i
COc1ccc(-c2cc([C@H](O)C3CCCCN3)c3ccccc3n2)cc1 (stereo partly specified),i,nt,nt,nt,nt
